Measured values as given in PubChem BioAssay AID1159580 (chemical genetic matrix, 2015).
Out of some 5,500 compounds screened, about 2,000 (36%) were called active. Roughly 18% stayed inconclusive and do not appear here. No stated cut-off is given here; in the data, active means normalized growth mostly below about 0.91 (no sharp cut-off); inconclusive means no clear call, values can overlap the other calls; inactive means mostly above about 0.92. This is one part of the list.

Assay: chemical genetic growth profiling, strain panel (AID 1159580);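 further: tested at 20 µM; growth read once vehicle control cultures reached saturation at 30 °C; 1 = growth at the plate median or of vehicle wells; lower values mean less growth of the strain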
Conditions: S. cerevisiae deletion strains, growth OD

Measured: normalized growth

NC1=C(c2ccccc2)C(=O)NC1=O
inactive: locus YAL013W, strain DEP1, hits give low values 1.01 | locus YBR229C, strain ROT2, hits give low values 1.05 | locus YCL061C, strain MRC1, hits give low values 1.03 | locus YDL101C, strain DUN1, hits give low values 0.993 | locus YDR150W, strain NUM1, hits give low values 0.991 | locus YEL061C, strain CIN8, hits give low values 0.999 | locus YGR078C, strain PAC10, hits give low values 0.998 | locus YGR229C, strain SMI1, hits give low values 1.01 | locus YHR030C, strain SLT2, hits give low values 1.02 | locus YHR087W, strain rtc3, hits give low values 0.988 | locus YJR043C, strain POL32, hits give low values 1.01 | locus YJR075W, strain HOC1, hits give low values 0.95 | locus YLR039C, strain RIC1, hits give low values 1.02 | locus YLR058C, strain SHM2 (second series), hits give low values 1.02 | locus YLR085C, strain ARP6, hits give low values 0.946 | locus YLR262C, strain YPT6, hits give low values 1.01 | locus YML094W, strain GIM5, hits give low values 0.993 | locus YMR219W, strain ESC1, hits give low values 0.984 | locus YMR263W, strain SAP30, hits give low values 1.01 | locus YNL128W, strain TEP1, hits give low values 1.03 | locus YNL153C, strain GIM3, hits give low values 1 | locus YNL298W, strain CLA4 (second series), hits give low values 0.996 | locus YNL322C, strain KRE1, hits give low values 1 | locus YNR030W, strain Alg12, hits give low values 0.989 | locus YPL055C, strain LGE1, hits give low values 0.994 | locus YPL241C, strain CIN2, hits give low values 1.01 | locus YPR135W, strain CTF4, hits give low values 0.974
